These results are taken from PubChem BioAssay AID651965 (National Center for Advancing Translational Sciences (NCATS), 2013).

The structures appear in SMILES notation. In all, about 340,000 compounds went through this assay and about 6,400 (1.9%) were called active. Where a call stands in place of a potency, no number is given. Not shown: some 4% with an inconclusive outcome. Calls follow the shape of the dose curve; as a rule, active = well fitted falling curve with a large enough effect; inconclusive = small, poorly fitted or top-dose-only effect; inactive = no such curve, though single readings can be large or run the other way. The sample as a whole holds a higher share of actives than the screen did.
Potency is read from the fitted curve at half-maximal effect.

This assay addresses ATP-dependent Clp protease proteolytic subunit (Bacillus subtilis (strain 168)) (UniProt P80244). Briefly: qHTS Assay for Activators of ClpP. Also: the source files actives as falling curves though it sought activators and does not explain the sign; nearly all actives have a fitted effect of over 65% in size. The following applies: purified B. subtilis ClpP, FRET peptide cleavage, 20 min; series mostly up to 57.5 µM. Put shortly:
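ClpP 10 microg/mL final, pH 8 Tris/KCl buffer with BSA, glycerol, Tween-20; compound pinned in; FRET-FV substrate; RT 20 min; Ex320/Em430; ΔFRET vs ADEP 5.8 microM, DMSO, no enzyme.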
For orientation: In qHTS, concentration-response curves come from the screen itself.
Turning to `COC(=O)Cn1c(=NC(=O)CSCC(=O)Nc2cc(C)on2)sc2ccccc21`, the Potency entry is “inactive”.

As for `COCCNc1nc(Nc2ccccc2Cl)c2sc(-c3ccccc3)cc2n1`, the Potency entry is “inactive”.

On to `O=C(Nc1cccc(-c2nnc(-c3ccccc3)o2)c1)C1CCCO1` (stereo not given), for which the Potency result is “inactive”. In the case of `O=C(CCC1CCCN(C(=O)c2ccc(F)c(F)c2)C1)N1CCN(c2ccccn2)CC1` (stereo not given) it was 17.8 µM (active); in that of `CCCCCn1nnnc1C1c2ccccc2C(=O)N1Cc1ccco1` (stereo not given), “inactive”.

For the compound `CCCNC(=S)N1CCC(NC(=O)C23CC4CC(CC(C4)C2)C3)CC1`, the Potency entry was “inactive”. Consider `CCOc1ccc(C2=CC(c3ccccc3)n3ncnc3N2)cc1` (stereo not given), for which the Potency result is “inactive”. Turning to `COCCn1c(=O)[nH]c2cc(C(=O)NCc3cccnc3)ccc2c1=O`, the Potency is 28.2 µM (active). The entry for `COc1cc(F)ccc1-c1cc(C(=O)NCC2CCCCC2)[nH]n1` is “inactive”; for `COC(=O)[C@]12CCCCC=C1N(Cc1ccc(Cl)cc1Cl)C(=O)[C@H](CC(=O)NCc1cccc3ccccc13)C2` it is “inactive”. On to `COc1ccc(-c2csc(Nc3cccc(C)n3)n2)cc1OC`, for which the Potency entry is “inactive”. Take `CCOC(=O)[C@]12CCC=C1N(Cc1ccco1)C(=O)[C@H](CC(=O)N1CCSCC1)C2`: the Potency entry was “inactive”. The figure for `CC(=O)c1sc2nc(SCC(=O)N3CCCCC3)[nH]c(=O)c2c1C` is 31.6 µM (active); for `Cc1ccc(NC(=O)c2ccco2)cc1` it is “inactive”. With `Cc1ccc(CNC(=O)CSC2=Nc3ccccc3C3=NC(C)C(=O)N23)cc1` (stereo not given), the Potency result was “inactive”. In the case of `O=C(COc1coc(CN2CCN(c3ccccc3)CC2)cc1=O)N1CCc2ccccc21` it was 28.2 µM (active). In the case of `CCOCCCNC(=O)c1cc2c(=O)n3ccccc3nc2s1` it was “inactive”; in that of `CN(C(=O)c1cc2c(=O)n3ccccc3nc2s1)C1CCCCC1`, 3.16 µM (active); in that of `CCCC(=O)Nc1ccc2oc(-c3ccc(O)c(Br)c3)nc2c1`, “inactive”. The entry for `CC(=O)Nc1cccc(-c2ccnc3c2CC(C)(C(=O)NCc2ccccc2)O3)c1` (stereo not given) is “inactive”; for `COC(=O)c1ccc2nc(-c3cccc(Br)c3)c(Cc3ccccc3C(F)(F)F)n2c1` it is “inactive”; for `C(=Nc1ccc(/C=C/c2ccnc3ccccc23)cc1)c1cc2c3c(c1)CCCN3CCC2` it is “inactive”. For the compound `CCOC(=O)CSc1nnc(CNC(=O)c2cccs2)n1-c1ccccc1`, the Potency was 10 µM (active).

Consider `CN1CCCN(S(=O)(=O)c2ccc3c(c2)OCCO3)CC1`, for which the Potency entry was “inactive”.

Consider `COC(=O)c1sccc1NC(=O)CCC1CCCC1`, for which the Potency entry is “inactive”.

Turning to `O=C(Cn1c(=O)n(-c2ccc(F)cc2)c(=O)c2sc3ccccc3c21)NC1CCCC1`, the Potency result was “inactive”.

As to `COc1cccc(C2C(C(=O)Nc3ccc(C)cc3C)=C(C)Nc3c(C(=O)Nc4ccccc4)cnn32)c1` (stereo not given), the Potency result was “inactive”.

For the compound `Cc1cccc(C)c1NC(=O)C(c1cccc2ccccc12)n1c(=O)c(-c2ccco2)nc2ccccc21` (stereo not given), the Potency entry was “inactive”. For `COc1ccc(S(=O)(=O)N(C)C[C@H]2OCc3cnnn3CCCC(=O)N([C@H](C)CO)C[C@H]2C)cc1`, the Potency result is “inactive”. The entry for `CCOc1ccc(CCN2C(=O)C(=O)N([C@@H](CC(C)C)CN3CCC[C@H]3CN3C(=O)C(=O)NC[C@@H]3Cc3ccccc3)C[C@@H]2CC(C)C)cc1` is “inactive”; for `Cc1ccc(-c2nn(-c3ccccc3)cc2CN(Cc2ccccc2)C(=O)CCC(=O)O)o1` it is 22.4 µM (active); for `COc1ccc(S(=O)(=O)NC(=O)C2(C)CCN2C(=O)COc2ccc(Cl)cc2)cc1` (stereo not given) it is “inactive”. Consider `COc1ccc(C(=O)Nc2nc(-c3ccc(S(=O)(=O)N4CCOCC4)cc3)cs2)cc1`, for which the Potency result is “inactive”. Take `CCc1nc2ccc(C(=O)NC3CCN(Cc4ccccc4)CC3)cn2c1N(C)CCN1CCOCC1`: the Potency entry is “inactive”. In the case of `O=C(c1cc(C(=O)N2CCN(c3ccc(F)cc3)CC2)cc([N+](=O)[O-])c1)N1CCN(c2ccc(F)cc2)CC1`, the Potency entry was “inactive”.

As to `COc1ccc(C(NC(=O)C2CCN(CCCc3ccccc3)CC2)c2cccs2)cc1` (stereo not given), the Potency entry is “inactive”.

`COc1ccc(C(=O)Nc2ccccc2C(=O)N2CCN(c3ccccc3)CC2)cc1`: the Potency result is “inactive”. The entry for `COc1ccccc1/C=C/c1nc(C#N)c(NC(C)c2ccccc2)o1` (stereo not given) is “inactive”; for `CC(C)Cn1c(N)c(C(=O)NCc2cccs2)c2nc3ccccc3nc21` it is 7.08 µM (active); for `OC[C@@H]1CN(Cc2cccs2)C[C@H](n2cnc3c(Nc4ccccc4)ncnc32)O1` it is “inactive”.

`COc1cc(C=C(OC(C)=O)c2ccc3c(c2)OCO3)cc(OC)c1OC`: the Potency entry is “inactive”.

With `Cn1c(=NC(=O)CSCC(=O)N2CCCCC2)sc2ccccc21`, the Potency is 35.5 µM (active). As to `COc1ccc(C(O)c2nc(-c3ccc4c(c3)OCO4)cs2)cc1` (stereo not given), the Potency entry is “inactive”. On to `COc1cccc2c(=O)n(CC(=O)N3CCCCCC3)ccc12`, for which the Potency entry was “inactive”. On to `NS(=O)(=O)c1ccc(NC(=O)CSc2nnc3c(n2)[nH]c2ccccc23)cc1`, for which the Potency entry is “inactive”.

Consider `Cc1cc(C)c(S(=O)(=O)NN=C2c3ccccc3[C@H]3Cc4csc[n+]4[C@@H]23)c(C)c1`, for which the Potency entry is “inactive”. Turning to `COc1ccc(CC(=O)Nc2c(C(N)=O)oc3ccccc23)cc1`, the Potency result is “inactive”. On to `CCCS(=O)(=O)NC(=O)C1(C)CCCN(C(=O)c2cc(C)on2)C1` (stereo not given), for which the Potency result is “inactive”. As to `O=C(CSc1nnc(-c2ccc(NS(=O)(=O)c3ccccc3)cc2)o1)NCC1CCCO1` (stereo not given), the Potency entry is “inactive”. The entry for `CCCCOCCCNC(=O)C[C@@H]1C[C@@]2(C(=O)OC)CCCCC=C2N(CCC2=CCCCC2)C1=O` is “inactive”.

In the case of `CCc1ccc(NC(=O)c2cc3c(=O)n(Cc4cccnc4)ccc3nc2C)cc1`, the Potency result was “inactive”. In the case of `Cc1ccc(CN(C(=O)c2ccccc2[N+](=O)[O-])c2ccccn2)cc1` it was “inactive”; in that of `Cc1nn(CC(=O)N2CCN(c3cccc(C(F)(F)F)c3)CC2)c(=O)c2cc3sccc3n12`, “inactive”. On to `CC1CCCC(C)N1C(=O)COC(=O)c1ccccc1C(=O)c1ccccc1` (stereo not given), for which the Potency entry was “inactive”.

For `Cn1c(=NC(=O)c2cnccn2)sc2ccccc21`, the Potency entry was “inactive”. Regarding `CCCCCCCCN1C(=O)[C@H](CC(=O)NCc2cccc3ccccc23)C[C@@]2(C(=O)OC)CCCCC=C12`, the Potency entry is “inactive”.

Consider `COc1ccc(Cl)cc1NC(=O)C(C)N1CCc2ccccc21` (stereo not given), for which the Potency is 28.2 µM (active).

Turning to `COc1cccc(C(NC(C)=O)c2nc(-c3ccccc3OC)cs2)c1` (stereo not given), the Potency entry was “inactive”.

For the compound `c1ccc(-c2ccnc3nc(-n4cccc4)nn23)cc1`, the Potency was 1.78 µM (active). On to `CC1(C(=O)Nc2ccc3c(c2)OCCO3)CN(S(C)(=O)=O)CC(=O)N1Cc1cccc(F)c1` (stereo not given), for which the Potency result was “inactive”. As to `Nc1ccc(-c2nnc(-c3ccc(-c4ccccc4)cc3)o2)cc1`, the Potency was 31.6 µM (active).

As to `Cc1ccc(C=O)cc1Cl`, the Potency entry is “inactive”. As for `Cc1cccc2cc(C#N)c(N3CCCC3)nc12`, the Potency is 28.2 µM (active). In the case of `O=C(COc1ccccc1Cl)N1N=C(c2cccs2)CC1c1ccco1` (stereo not given) it was “inactive”. `CN(C)c1ccc(C=Nc2ccc(/C=C/c3ccnc4ccccc34)cc2)cc1`: the Potency result is “inactive”.
